Experimental findings from PubChem BioAssay (NCI) are described below.

Compounds without any hit were thinned out: in the full panel of roughly 83,000, 20% have a hit.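 A percent growth of 40 corresponds to 60% growth inhibition; 0 means no net growth; -100 means all cells died. Active threshold: below 10.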 Values without a mark were called inactive. Calls of active or inactive are those of the source.

Test systems include SR leukemia; RPMI-8226 leukemia; OVCAR-8 ovarian; OVCAR-5 ovarian; OVCAR-4 ovarian; SK-OV-3 ovarian; IGROV1 ovarian; OVCAR-3 ovarian; HS 578T breast; NCI/ADR-RES ovarian.
Holding throughout (assay): NCI-60 one-dose screen, 48 h (100 = growth as untreated, 0 = no growth, -100 = all killed)
What all share (conditions): 10 µM unless noted

For `Oc1ccccc1\C=N/N=C/C=C/c1ccccc1`, the growth in the test on SR leukemia is 71.9%; in the test on RPMI-8226 leukemia it was 107%; in the test with OVCAR-8 ovarian, 103%; with OVCAR-5 ovarian it was 112%; in the test on OVCAR-4 ovarian, 97.7%; in the test with SK-OV-3 ovarian, 87.9%. Besides, the growth was 101% with IGROV1 ovarian, 96.3% with OVCAR-3 ovarian, 106% in the test on HS 578T breast and 102% in the test on NCI/ADR-RES ovarian.

`Clc1ccc(I)c2ccccc12`: the growth is 102% in the test with SR leukemia; 104% with RPMI-8226 leukemia; 102% with OVCAR-8 ovarian; 107% in the test on OVCAR-5 ovarian; 107% in the test with OVCAR-4 ovarian; 103% in the test with SK-OV-3 ovarian. Moreover, the growth in the test on IGROV1 ovarian was 107%; in the test with OVCAR-3 ovarian, 108%; with HS 578T breast, 98.9%; in the test with NCI/ADR-RES ovarian, 109%.

Turning to `CC(=O)Nc1nc(C)c(C(=O)N/N=C/N2CCOCC2)s1`, the growth with SR leukemia is 169%; in the test with RPMI-8226 leukemia it was 116%; in the test with OVCAR-8 ovarian, 115%; in the test on OVCAR-5 ovarian it was 106%; in the test with OVCAR-4 ovarian it was 119%; with SK-OV-3 ovarian, 110%. In addition, the growth in the test on IGROV1 ovarian was 70.3%; in the test on OVCAR-3 ovarian it was 104%; in the test with HS 578T breast, 97.6%; in the test with NCI/ADR-RES ovarian, 120%.

For `O=C1/C(=C\c2cn(-c3nc(N4CCOCC4)nc(N4CCOCC4)n3)c3ccccc23)c2ccccc2N1c1c(Cl)cccc1Cl`, the growth in the test on SR leukemia is 27.4%; with RPMI-8226 leukemia, 60.1%; in the test with OVCAR-8 ovarian, 76.1%; in the test with OVCAR-5 ovarian it was 52.1%; with OVCAR-4 ovarian, 65.1%; in the test with SK-OV-3 ovarian, 7.66% (active). Besides, the growth was 36.2% in the test with IGROV1 ovarian, 69.6% in the test on OVCAR-3 ovarian, 27.9% in the test with HS 578T breast and 72.4% in the test with NCI/ADR-RES ovarian.

Take `COc1ccc(C(O)(c2ccccc2)C(C(=O)O)c2ccccc2)cc1` (stereo not given): the growth is 103% in the test with SR leukemia; 95.5% in the test with RPMI-8226 leukemia; 107% in the test on OVCAR-8 ovarian; 102% with OVCAR-5 ovarian; 98% with OVCAR-4 ovarian; 102% in the test with SK-OV-3 ovarian. The growth is 104% in the test on IGROV1 ovarian, 114% in the test with OVCAR-3 ovarian, 114% in the test with HS 578T breast and 108% in the test with NCI/ADR-RES ovarian.

With `COc1cc(OC)c(NC(=O)n2ncc3cc(Nc4ncnc5ccccc45)ccc32)cc1Cl`, the growth in the test on SR leukemia was 89.6%; in the test with RPMI-8226 leukemia it was 101%; in the test on OVCAR-8 ovarian, 110%; with OVCAR-5 ovarian, 74.2%; with OVCAR-4 ovarian it was 99.8%; in the test with SK-OV-3 ovarian, 110%. Also, the growth is 56.4% in the test with IGROV1 ovarian, 91.3% with OVCAR-3 ovarian, 112% in the test with HS 578T breast and 97.3% with NCI/ADR-RES ovarian.

As to `CCOC(=O)c1c(C)oc2ncnc(Nc3ccc(NC(=O)Nc4cccc(Cl)c4)cc3)c12`, the growth is 53.6% with SR leukemia; 46.1% with RPMI-8226 leukemia; 50.2% in the test with OVCAR-8 ovarian; 122% with OVCAR-5 ovarian; 73.7% with OVCAR-4 ovarian; 93.3% with SK-OV-3 ovarian. The growth in the test with IGROV1 ovarian is 78.4%; in the test with OVCAR-3 ovarian, 80.9%; in the test with HS 578T breast it was 80.6%; with NCI/ADR-RES ovarian, 43.8%.

As to `CCCCCCCCCCC(C[N+](C)(C)C/C=C/c1ccccc1)C(O)c1ccccc1` (stereo not given), the growth is -46.2% (active) in the test with SR leukemia; -50.8% (active) in the test with RPMI-8226 leukemia; 20.5% with OVCAR-8 ovarian; 42.6% with OVCAR-5 ovarian; 8.79% (active) with OVCAR-4 ovarian; 53.1% in the test on SK-OV-3 ovarian. Also, the growth in the test with IGROV1 ovarian is -70.9% (active); in the test on OVCAR-3 ovarian, -50.7% (active); in the test with HS 578T breast, 49%; in the test on NCI/ADR-RES ovarian, 97.6%.

Consider `COC(=O)c1ccc2[nH]c(O)c(C(=Nc3ccc(N(C)C(=O)CN4CCN(C)CC4)cc3)c3cccc(OC)c3)c2c1`, for which the growth with SR leukemia was -3.85% (active); with RPMI-8226 leukemia, 4.7% (active); with OVCAR-8 ovarian, 23.7%; in the test with OVCAR-5 ovarian it was 33.8%; in the test on OVCAR-4 ovarian, 25.4%; in the test on SK-OV-3 ovarian, -0.652% (active). Moreover, the growth is 1.75% (active) in the test on IGROV1 ovarian, 10.5% in the test on OVCAR-3 ovarian, 6.7% (active) in the test on HS 578T breast and 99.5% in the test with NCI/ADR-RES ovarian.

In the case of `COc1ccc(-c2cn3ccnc3c(-c3ccc4ncn(C5CCCCC5)c4c3)n2)cc1`, the growth in the test on SR leukemia was 8.27% (active); with RPMI-8226 leukemia, 4.37% (active); in the test with OVCAR-8 ovarian, 28.8%; in the test with OVCAR-5 ovarian, 41.2%; in the test on OVCAR-4 ovarian, 53.4%; in the test with SK-OV-3 ovarian, 25.7%. Further, the growth in the test on IGROV1 ovarian was 46.6%; in the test on OVCAR-3 ovarian, -26.5% (active); with HS 578T breast, 20%; with NCI/ADR-RES ovarian, 12.8%.

In the case of `CSc1nc(N)n2nccc2n1`, the growth with SR leukemia is 111%; with RPMI-8226 leukemia, 106%; with OVCAR-8 ovarian, 98.5%; in the test with OVCAR-5 ovarian it was 114%; with OVCAR-4 ovarian it was 103%; in the test with SK-OV-3 ovarian, 105%. The growth in the test on IGROV1 ovarian is 105%; in the test on OVCAR-3 ovarian, 106%; in the test on HS 578T breast, 105%; with NCI/ADR-RES ovarian it was 105%.

With `COc1cc(-c2nn(-c3ccc(NC(=O)Nc4cc(C(F)(F)F)cc(C(F)(F)F)c4)cc3)cc2-c2ccncc2)ccc1Cl`, the growth with SR leukemia is -0.776% (active); in the test with RPMI-8226 leukemia it was -2.24% (active); in the test with OVCAR-8 ovarian it was 9.59% (active); in the test with OVCAR-5 ovarian it was 18.8%; in the test with OVCAR-4 ovarian, -12.2% (active); in the test with SK-OV-3 ovarian, -3.31% (active). Besides, the growth was 8.43% (active) in the test on IGROV1 ovarian, -20.9% (active) with OVCAR-3 ovarian, -34% (active) in the test with HS 578T breast and 3.86% (active) in the test with NCI/ADR-RES ovarian.

For the molecule `Cc1ccc(S(=O)(=O)N/N=C2\CC3CCC2C3)cc1` (stereo not given), the growth was 103% in the test on SR leukemia; 104% with RPMI-8226 leukemia; 102% in the test on OVCAR-8 ovarian; 98.9% in the test on OVCAR-5 ovarian; 115% with OVCAR-4 ovarian; 93.9% in the test on SK-OV-3 ovarian. For the same molecule, the growth with IGROV1 ovarian was 101%; in the test on OVCAR-3 ovarian, 113%; in the test on HS 578T breast, 115%; in the test with NCI/ADR-RES ovarian, 119%.
